proKLK7 act: activators of human kallikrein-7 zymogen; 370,000 tested, 0.9% active; P49862; activation, % at 7 µM; purified proKLK7, EDANS-DABCYL substrate fluorescence; 100% is mature enzyme control, 0% vehicle;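 active = activation above the mean of all tested compounds plus 3 SD, computed per campaign excluding outliers beyond control limits, cut at about 13% in these data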
ADAM10 inh: inhibits human ADAM10; recombinant ADAM10, EDANS/DABCYL FRET peptide cleavage, 3 h; 370,000 tested, 0.62% active; inhibition, % at 7 µM;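 active = inhibition above a per-campaign cutoff equal to the mean of compounds falling between control-based bounds plus 3 SD, cut at about 20% in these data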;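 note: 0% = DMSO wells while the 100% control is not disclosed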
ADAM17 inh: inhibitors of human ADAM17. P78536. recombinant ADAM17, EDANS/DABCYL FRET peptide cleavage. inhibition, % at 6.95 µM. 370,000 tested, 0.83% active. AID 720648;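 active = inhibition above the mean of compounds lying between control limits plus 3 SD, set per campaign, cut at about 8.5% in these data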;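 note: 0% = DMSO-only wells as the low control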
AHR activator: human AHR activation | AHR-responsive luciferase reporter cells, luminescence | 320,000 tested, 2.5% active | AID 2796 | P35869 | activation, % at 5 µM; in the data active = activation above about 47%;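 note: 0% = vehicle wells and 100% = reference agonist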
Target sequence (P35869 whole entry, looked up): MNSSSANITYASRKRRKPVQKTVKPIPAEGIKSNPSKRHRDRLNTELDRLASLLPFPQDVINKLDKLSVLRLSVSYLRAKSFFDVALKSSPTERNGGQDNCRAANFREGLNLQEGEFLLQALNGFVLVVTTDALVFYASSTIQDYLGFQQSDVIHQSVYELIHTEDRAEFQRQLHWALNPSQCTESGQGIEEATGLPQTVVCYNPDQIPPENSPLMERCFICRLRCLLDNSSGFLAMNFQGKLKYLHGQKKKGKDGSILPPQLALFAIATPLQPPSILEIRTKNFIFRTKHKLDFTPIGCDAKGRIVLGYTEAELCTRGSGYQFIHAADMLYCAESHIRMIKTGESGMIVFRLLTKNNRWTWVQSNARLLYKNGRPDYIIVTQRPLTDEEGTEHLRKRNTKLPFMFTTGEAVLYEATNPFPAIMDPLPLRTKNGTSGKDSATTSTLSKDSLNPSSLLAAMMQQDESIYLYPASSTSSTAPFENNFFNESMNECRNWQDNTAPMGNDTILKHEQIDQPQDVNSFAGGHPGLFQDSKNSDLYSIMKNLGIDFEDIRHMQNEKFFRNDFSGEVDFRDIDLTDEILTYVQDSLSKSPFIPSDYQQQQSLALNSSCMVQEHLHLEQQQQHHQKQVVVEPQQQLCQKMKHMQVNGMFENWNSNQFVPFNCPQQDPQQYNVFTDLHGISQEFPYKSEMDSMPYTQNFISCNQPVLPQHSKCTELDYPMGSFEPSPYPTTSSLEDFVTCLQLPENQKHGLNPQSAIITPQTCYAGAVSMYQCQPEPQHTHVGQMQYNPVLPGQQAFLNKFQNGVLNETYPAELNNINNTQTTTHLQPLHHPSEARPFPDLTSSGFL
rCAG RNA binder: binds r(CAG) RNA repeats; r(CAG) RNA repeat, TO-PRO-1 dye displacement fluorescence; 370,000 tested, 1.3% active; inhibition, % at 3 µM; AID 651821;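 active = inhibition above the plate cutoff, the mean of all test compounds on that plate plus 3 SD, cut at about 35% in these data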;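 note: 0% = DMSO alone and 100% = 100 µM mitoxantrone as full dye displacement; higher means more dye released from RNA so lower well fluorescence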
GRIN3A LBD mod: modulates the human NR3A ligand-binding domain | Tm shift relative to glycine control, % at 25 µM | AID 1259313 | NR3A LBD differential scanning fluorimetry, Tm shift; 0% = protein alone, 100% = glycine-bound protein | 340,000 tested, 2.5% active;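 active = melting temperature shift of at least 10% of the positive control shift, at one fixed dose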
* marks the source's active call; other numbers are inactive results; . = no result shown. This is a sample that favours compounds with a hit; in the whole collection about 7% have one here.

SMILES | proKLK7 act | ADAM10 inh | ADAM17 inh | AHR activator | rCAG RNA binder | GRIN3A LBD mod
Cc1ccsc1/C=C/c1ccc2cccc(O)c2n1 | 0.6 | -1.6 | 1.0 | 93.9* | 13.8 | -17.7
O=C(COc1ccc([N+](=O)[O-])cc1)Nc1ccc(C(=O)Nc2ccccc2C(=O)O)cc1 | -0.2 | -2.0 | -0.7 | -1.3 | 17.6 | 6.3
CN(C)c1ccc(N=C/C=C2\N(C)c3ccccc3C2(C)C)cc1 | -0.2 | -4.2 | 1.2 | 150.1* | 15.0 | -2.5
COc1ccc(C(=O)N2CCCC(Nc3ccc(C)c(C)c3)C2)cc1F (configuration not stated) | 0.6 | 0.9 | 1.0 | 19.8 | -4.0 | 15.9*
Cn1ncc(Cl)c1C(=O)Nc1nc2ccc(Cl)cc2s1 | -0.4 | -3.1 | -2.2 | 59.6* | 2.1 | -17.3
CC(C)CNC(=O)OCc1cn(Cc2c(F)cccc2F)nn1 | 0.4 | 0.7 | 0.9 | . | -0.9 | .
C/C(=N/Nc1nc(-c2ccccc2F)nc2ccccc12)c1ccccc1O | -4.0 | -1.7 | -6.6 | 16.8 | 10.2 | -4.7
CCN(CC)C(=O)CC[C@H]1CC[C@]2(CCCN(S(=O)(=O)c3ccccc3)C2)O1 | -0.2 | -9.1 | -1.7 | . | 1.1 | .
COc1ccc(-c2c(C)nn3c(-c4ccccc4)cc(C)nc23)cc1 | -0.1 | -6.8 | -6.0 | 7.1 | 1.0 | 15.3*
CC(C)(C)OC(=O)NCC(=O)Oc1cc2oc(=O)cc(-c3ccccc3)c2cc1Cl | 15.6* | -315.1 | -68.7 | -1.8 | 9.3 | -2.6
N/C(=N\OC(=O)Nc1ccccc1)c1ncc([N+](=O)[O-])s1 | 0.1 | 9.3 | 1.6 | 15.4 | -3.1 | 35.8*
CCC(=O)c1ccc(N2CCN(C(=O)c3cc([N+](=O)[O-])ccc3N3CCN(C)CC3)CC2)c(F)c1 | 0.8 | 6.4 | 0.8 | -1.4 | -7.7 | 14.2*
CSc1ccc(C(O)c2ncc(-c3ccccc3F)[nH]2)cc1 (configuration not stated) | 0.5 | 6.3 | 0.1 | . | 1.5 | .
CCN(CC)c1ccc(NC(=O)c2ccccc2)cc1S(=O)(=O)Nc1ccccc1OC | -0.5 | 17.6 | 9.4* | 34.8 | 15.9 | 3.5
CC1(C)Nc2ccc(O)cc2-c2c1ssc2=S | -0.3 | 11.9 | 2.4 | 5.7 | 9.9 | -27.9
Cc1ccccc1CNC(=O)c1cccc2c1C(=O)N(Cc1cccnc1)C2 | 0.0 | -13.4 | -4.0 | . | 0.1 | .
O=C(O)c1cccc(Nc2nc(-c3ccc([N+](=O)[O-])cc3)nc3ccccc23)c1 | 0.3 | -16.2 | -5.8 | . | 1.9 | 0.3
Cc1c(C(=O)OC2CCCC2)[nH]c2c1C(=O)CC(c1ccco1)C2 (configuration not stated) | 0.8 | 0.3 | 1.7 | 57.4* | 12.2 | -0.6
COC(=O)c1c(N2C(=O)Nc3ccccc3N2O)sc(C)c1C | -0.2 | 0.2 | 1.4 | 0.6 | 7.5 | 0.5
CN(Cc1ccccc1)C(=O)c1cccc(NC(=O)Cc2cccc(NC(=O)C3CCN(C(=O)CCc4ccccc4)CC3)c2)c1 | 0.7 | 5.0 | 2.2 | . | 9.3 | .
COc1cc(NC(=O)CSc2c3c(nc4ccccc24)CCC3)cc(OC)c1OC | 0.5 | 4.0 | 1.6 | 4.8 | -3.5 | 12.8*
NS(=O)(=O)c1ccc(N/N=C/c2ccc(C(=O)O)cc2)c([N+](=O)[O-])c1 | 0.3 | 2.7 | 1.6 | 3.2 | 5.1 | 0.5
O=C(Nc1cccc(F)c1)Nc1ccc(Cl)cn1 | 0.2 | 8.8 | -2.4 | 16.4 | 4.8 | 8.4
CCOC(=O)N/N=C/c1cn(Cc2ccc(F)cc2)c2ccccc12 | 1.0 | -2.5 | 2.9 | 24.3 | -4.1 | 2.6
Cc1cc(NCCCOC(C)C)n2c(nc3ccccc32)c1C#N | -4.2 | -322.4 | -116.3 | 20.6 | -0.3 | -3.8
SMILES | proKLK7 act | ADAM10 inh | ADAM17 inh | AHR activator | rCAG RNA binder | GRIN3A LBD mod
Cc1nn(-c2ccccc2)c2sc(C(=O)N3CCN(Cc4ccc(F)cc4)CC3)cc12 | -0.3 | 2.8 | 2.2 | . | 4.6 | .
CC(C)N(C(=O)[C@H]1C[C@H](CC(=O)NCC23CC4CC(CC(C4)C2)C3)C(=O)N2CCc3c([nH]c4cc(-c5ccco5)ccc34)[C@]12C)C(C)C | 0.5 | -75.1 | -18.6 | . | 7.7 | 3.4
C/C(=N\Nc1nc(-c2ccccc2O)nc2ccccc12)c1ccccc1 | -1.1 | 6.1 | -1.2 | 52.8* | 6.8 | 13.4*
CCOC(=O)c1nc(Nc2ccc(C(=O)O)cc2)c2ccccc2n1 | 0.5 | 6.8 | -2.2 | 4.7 | 1.5 | 13.6*
Cc1ccccc1OCC(=O)Nc1nnc(C2CCCC2)s1 | -0.2 | -0.9 | -4.3 | 0.7 | -2.6 | 1.7
Cc1cc(NS(=O)(=O)c2ccc(NC(=O)/C=C/c3ccco3)cc2)nc(C)n1 | 0.0 | -11.1 | -5.7 | -0.8 | 12.9 | 2.4
Cc1ccc(C(=O)NC(=S)Nc2c(C)ccc3nsnc23)cc1 | -0.7 | -7.2 | -0.1 | 93.8* | -2.0 | 11.2*
CCCCCNc1nc(N2CCCC2)c2c(c1C#N)CCN(C)C2 | 3.9 | -60.5 | -22.0 | 59.5* | -13.5 | 0.8
C=CCn1c(SCC(=O)Nc2ccccc2OC)nc2c([nH]c3ccccc32)c1=O | -0.5 | -3.0 | -2.7 | 33.9 | 4.5 | -8.7
CCOC(=O)N1CCN(C(=O)CN(Cc2ccc(Cl)cc2)S(=O)(=O)c2ccc(C)cc2)CC1 | 0.7 | 0.7 | -3.7 | -0.7 | -6.0 | 1.2
CN(C)c1ccc(NC(=O)Nc2nc(C(N)C3CCCCC3)cs2)cc1 (configuration not stated) | 0.5 | 3.5 | 4.8 | . | 33.0 | .
COc1cc(C2C(C#N)=C(N)OC3=C2C(=O)CCC3)c([N+](=O)[O-])cc1OC (configuration not stated) | 25.1* | -149.6 | -34.8 | 24.8 | 22.6 | 1.6
CC(=O)Nc1ccc(-c2csc(Nc3cc(C)ccn3)n2)cc1 | 0.0 | 4.0 | 1.0 | -2.3 | 11.3 | 24.7*
O=[N+]([O-])c1cc(S(=O)(=O)Nc2ccc(Cl)cc2)ccc1N/N=C/c1ccncc1 | -0.8 | 4.4 | -2.1 | 9.4 | 3.8 | 12.4*
COc1ccc(OC)c2c1sc(=NC(=O)c1cccc(N3C(=O)CCC3=O)c1)n2C | 0.1 | -8.8 | 3.9 | 70.0* | 2.6 | -23.4
COc1ccc(/C=N/Nc2nccnc2Cl)cc1 | 0.7 | 4.4 | -4.4 | 18.8 | -1.4 | 12.1*
Cc1cccc(COc2ccc(/C=N/NC(=O)c3nnn(-c4nonc4N)c3CN3CCCCC3)cc2)c1 | 0.6 | 4.6 | -1.1 | 4.9 | 4.9 | 12.9*
CCNC(=S)N1N=C2c3ccccc3CCC2C1c1ccc(F)cc1 (configuration not stated) | 0.1 | -0.3 | 0.8 | 51.4* | -3.2 | 0.9
COc1ccc(-c2sc3ccccc3c2/C=C/c2ccc(N)cc2)cc1 | -67.2 | -82.4 | -35.6 | 53.6* | 7.1 | -1.8
COC(=O)C1=C(C)N(C)C(=NCc2ccc(C(F)(F)F)cc2)NC1c1cccc(Cl)c1 (configuration not stated) | 0.4 | -5.7 | -1.8 | . | 8.4 | .
Cc1cc(Cl)ccc1NC(=O)CCC(=O)N/N=C/c1cc([N+](=O)[O-])ccc1O | 0.4 | -0.3 | -2.7 | 2.0 | 3.4 | 0.7

Screening results: PubChem BioAssay, several laboratories
